From PubChem BioAssay (EPA / NIEHS)
Activity calls are given as the source filed them. Rule for the calls: active = hit-call score of the fitted dose curve at least 0.9, where 1 is the maximum; inactive = score below 0.9.

Key:
[1] = read-out: TIMP metallopeptidase inhibitor 1 (TIMP1), TIMP1 (gene 7076); test: BSK_hDFCGF_TIMP1: BioMAP Diversity Plus: hDFCGF Assay for TIMP metallopeptidase inhibitor 1 (TIMP1) Biomarker Activity (AID 2283062); details: primary human foreskin fibroblasts; actives raise or lower the signal
In short: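 Human foreskin fibroblast primary cultures dosed for 24 h; secreted/surface TIMP-1 quantified by ELISA. Bidirectional curve fitting against DMSO baseline; cytotoxicity tracked in parallel cultures by SRB total-protein staining.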

[2] = read-out: Monokine induced gamma interferon (MIG), CXCL9 (gene 4283); test: BSK_hDFCGF_MIG: BioMAP Diversity Plus: hDFCGF Assay for Monokine induced gamma interferon (MIG) Biomarker Activity (AID 2283063); details: primary human foreskin fibroblasts; actives raise or lower the signal
In short: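 MIG/CXCL9 measured by ELISA 24 h after dosing primary human skin fibroblasts. Activity fitted in both directions against DMSO controls. Cytotoxicity was checked in parallel cultures by SRB staining read at 560 nm.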

[3] = read-out: Matrix Metallopeptidase 1 (MMP1), MMP1 (gene 4312); test: BSK_hDFCGF_MMP1: BioMAP Diversity Plus: hDFCGF Assay for Matrix Metallopeptidase 1 (MMP1) Biomarker Activity (AID 2283064); details: primary human foreskin fibroblasts; actives raise or lower the signal
In short: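 ELISA read-out of MMP1 from human foreskin fibroblasts (primary skin cells), 24 h post-dose. Gain or loss of signal was fitted bidirectionally versus DMSO negative control; cytotoxicity was checked by SRB in parallel cultures.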

[4] = read-out: Vascular cell adhesion molecule 1 (VCAM1), VCAM1 (gene 7412); test: BSK_hDFCGF_VCAM1: BioMAP Diversity Plus: hDFCGF Assay for Vascular cell adhesion molecule 1 (VCAM1) Biomarker Activity (AID 2283065); details: primary human foreskin fibroblasts; actives raise or lower the signal;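 for AC50: VCAM-1 protein level quantified by ELISA after 24 h chemical exposure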
In short: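 Human foreskin fibroblast primary cells dosed with chemical, VCAM-1 measured by ELISA at 24 h. Bidirectional curve fitting relative to DMSO as negative control/baseline.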

[5] = read-out: Plasminogen activator inhibitor-1 (PAI1), SERPINE1 (gene 5054); test: BSK_hDFCGF_PAI1: BioMAP Diversity Plus: hDFCGF Assay for Plasminogen activator inhibitor-1 (PAI1) Biomarker Activity (AID 2283066); details: primary human foreskin fibroblasts; actives raise or lower the signal
In short: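 ELISA readout of PAI-1 from primary human skin fibroblast cultures, 24 h after compound addition. Gain or loss of signal was fitted bidirectionally against DMSO baseline.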

[6] = read-out: Intercellular Adhesion Molecule 1 (ICAM1), ICAM1 (gene 3383); test: BSK_KF3CT_ICAM1: BioMAP Diversity Plus: KF3CT Assay for Intercellular Adhesion Molecule 1 (ICAM1) Biomarker Activity (AID 2283067); details: primary human keratinocytes with fibroblasts; actives raise or lower the signal
In short: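 Human keratinocyte–foreskin fibroblast co-culture was treated for 24 h. Cell-surface ICAM-1 was quantified by ELISA, fitted bidirectionally relative to DMSO. Cytotoxicity was checked in parallel cultures by SRB total-protein staining.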

[7] = read-out: Interferon-gamma inducible Protein 10 (IP10), CXCL10 (gene 3627); test: BSK_KF3CT_IP10: BioMAP Diversity Plus: KF3CT Assay for Interferon-gamma inducible Protein 10 (IP10) Biomarker Activity (AID 2283068); details: primary human keratinocytes with fibroblasts; actives raise or lower the signal
In short: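 ELISA read-out of IP-10 after 24 h chemical dosing of human skin primary co-culture (keratinocytes, foreskin fibroblasts). Gain or loss of signal relative to DMSO, bidirectional curve fit.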

[8] = BSK_KF3CT_SRB: Viability Assessment in the BioMAP Diversity Plus: KF3CT Assay (AID 2283069); details: primary human keratinocytes with fibroblasts;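 note: total protein by sulforhodamine B staining as a cytotoxicity measure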
In short: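 SRB read-out at 560 nm (0.1% stain, TCA-fixed cells) gauges overt cytotoxicity in a human skin keratinocyte–fibroblast co-culture 24 h post-dosing. Signal change was fitted bidirectionally relative to DMSO control.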

[9] = read-out: Interleukin-1 alpha (IL1a), IL1A (gene 3552); test: BSK_KF3CT_IL1a: BioMAP Diversity Plus: KF3CT Assay for Interleukin-1 alpha (IL1a) Biomarker Activity (AID 2283070); details: primary human keratinocytes with fibroblasts; actives raise or lower the signal
In short: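 Primary skin co-culture (keratinocytes, foreskin fibroblasts), 24 h exposure; ELISA for IL-1a; bidirectional curve fit vs DMSO.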

[10] = read-out: TIMP metallopeptidase inhibitor 2 (TIMP2), TIMP2 (gene 7077); test: BSK_KF3CT_TIMP2: BioMAP Diversity Plus: KF3CT Assay for TIMP metallopeptidase inhibitor 2 (TIMP2) Biomarker Activity (AID 2283071); details: primary human keratinocytes with fibroblasts; actives raise or lower the signal
In short: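 ELISA readout of TIMP-2 in keratinocyte plus foreskin fibroblast co-cultures (human skin primary cells), 24 h post-dose. Gain or loss of signal fitted relative to DMSO.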

[11] = read-out: Transforming growth factor beta 1 (TGFb1), TGFB1 (gene 7040); test: BSK_KF3CT_TGFb1: BioMAP Diversity Plus: KF3CT Assay for Transforming growth factor beta 1 (TGFb1) Biomarker Activity (AID 2283072); details: primary human keratinocytes with fibroblasts; actives raise or lower the signal
In short: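 Read-out: ELISA for TGF-b1 in keratinocyte/foreskin fibroblast human skin co-culture, 24 h after dosing; bidirectional curve fit vs DMSO baseline; gain or loss of signal scored.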

[12] = read-out: C-C motif chemokine 2 (Homo sapiens) (UniProt P13500); test: BSK_KF3CT_MCP1: BioMAP Diversity Plus: KF3CT Assay for Monocyte Chemoattractant Protein 1 (MCP1/CCL2) Biomarker Activity (AID 2283073); details: primary human keratinocytes with fibroblasts; actives raise or lower the signal
In short: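 Human keratinocyte–foreskin fibroblast co-culture; MCP-1 measured by ELISA 24 h after dosing. Bidirectional fit vs DMSO; cytotoxicity tracked by SRB total protein in parallel cultures.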

[13] = read-out: Matrix Metallopeptidase 9 (MMP9), MMP9 (gene 4318); test: BSK_KF3CT_MMP9: BioMAP Diversity Plus: KF3CT Assay for Matrix Metallopeptidase 9 (MMP9) Biomarker Activity (AID 2283074); details: primary human keratinocytes with fibroblasts; actives raise or lower the signal;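 for AC50: MMP9 protein level quantified by ELISA in the co-culture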
In short: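 ELISA read-out of MMP-9 at 24 h post-dosing in a co-culture of human skin keratinocytes and foreskin fibroblasts. Gain or loss of signal was fitted in both directions against DMSO.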

[14] = read-out: urokinase plasminogen activator (uPA), PLAU (gene 5328); test: BSK_KF3CT_uPA: BioMAP Diversity Plus: KF3CT Assay for urokinase plasminogen activator (uPA) Biomarker Activity (AID 2283075); details: primary human keratinocytes with fibroblasts; actives raise or lower the signal
In short: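 Skin co-culture (keratinocytes + foreskin fibroblasts), human primary; 24 h post-dose; uPA by ELISA; gain/loss fit vs DMSO baseline.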

[15] = read-out: CD40, CD40 (gene 958); test: BSK_LPS_CD40: BioMAP Diversity Plus: LPS Assay for CD40 Biomarker Activity (AID 2283076); details: primary human HUVEC with PBMC; actives raise or lower the signal
In short: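 HUVEC plus PBMC co-culture stimulated with LPS; CD40 quantified by ELISA 24 h after compound dosing. Fitting was bidirectional relative to DMSO. SRB staining of parallel cultures flagged overt cytotoxicity.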

[16] = read-out: E-selectin (Homo sapiens) (UniProt P16581); test: BSK_LPS_Eselectin: BioMAP Diversity Plus: LPS Assay for Eselectin Biomarker Activity (AID 2283077); details: primary human HUVEC with PBMC; actives raise or lower the signal
In short: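 Human umbilical vein endothelial cells co-cultured with PBMC under LPS stimulation; cell-surface E-selectin measured by ELISA 24 h after dosing. Change in either direction versus DMSO, with SRB total-protein staining in parallel cultures for cytotoxicity.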

[17] = read-out: Interleukin-8 (IL8), CXCL8 (gene 3576); test: BSK_LPS_IL8: BioMAP Diversity Plus: LPS Assay for Interleukin-8 (IL8) Biomarker Activity (AID 2283078); details: primary human HUVEC with PBMC; actives raise or lower the signal
In short: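 Human umbilical vein endothelial cells co-cultured with PBMC, LPS-stimulated, exposed to compound for 24 h. IL-8 quantified by ELISA; fitted in both directions against DMSO, with SRB total-protein staining of parallel cultures for cytotoxicity.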

[18] = BSK_LPS_SRB: Viability Assessment in the BioMAP Diversity Plus: LPS Assay (AID 2283079); details: primary human HUVEC with PBMC;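 note: total protein by sulforhodamine B absorbance as a cytotoxicity measure; measured one day after compound addition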
In short: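 Co-culture of human umbilical vein endothelial cells and PBMC, read 24 h after dosing. Total protein by 0.1% SRB staining after 10% TCA fixation, absorbance at 560 nm; bidirectional fit against DMSO.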

[19] = read-out: Interleukin-1 alpha (IL1a), IL1A (gene 3552); test: BSK_LPS_IL1a: BioMAP Diversity Plus: LPS Assay for Interleukin-1 alpha (IL1a) Biomarker Activity (AID 2283080); details: primary human HUVEC with PBMC; actives raise or lower the signal
In short: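 Human umbilical vein endothelial cells co-cultured with PBMC and stimulated with LPS; IL-1a measured by ELISA 24 h after dosing. Bidirectional fitting against DMSO; cytotoxicity checked by SRB staining in parallel cultures.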

[20] = read-out: Monocyte Chemoattractant Protein-1 (MCP1), CCL2 (gene 6347); test: BSK_LPS_MCP1: BioMAP Diversity Plus: LPS Assay for Monocyte Chemoattractant Protein-1 (MCP1) Biomarker Activity (AID 2283081); details: primary human HUVEC with PBMC; actives raise or lower the signal;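 for AC50: secreted MCP-1 protein quantified by ELISA in culture supernatant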
In short: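 Human umbilical vein endothelial cells co-cultured with PBMC, LPS-stimulated; secreted MCP-1 measured by ELISA 24 h after compound addition. Bidirectional curve fitting against DMSO baseline; SRB total-protein staining in parallel cultures for cytotoxicity.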

Measured: AC50

Chain of E-selectin (Homo sapiens) (P16581 whole entry, looked up): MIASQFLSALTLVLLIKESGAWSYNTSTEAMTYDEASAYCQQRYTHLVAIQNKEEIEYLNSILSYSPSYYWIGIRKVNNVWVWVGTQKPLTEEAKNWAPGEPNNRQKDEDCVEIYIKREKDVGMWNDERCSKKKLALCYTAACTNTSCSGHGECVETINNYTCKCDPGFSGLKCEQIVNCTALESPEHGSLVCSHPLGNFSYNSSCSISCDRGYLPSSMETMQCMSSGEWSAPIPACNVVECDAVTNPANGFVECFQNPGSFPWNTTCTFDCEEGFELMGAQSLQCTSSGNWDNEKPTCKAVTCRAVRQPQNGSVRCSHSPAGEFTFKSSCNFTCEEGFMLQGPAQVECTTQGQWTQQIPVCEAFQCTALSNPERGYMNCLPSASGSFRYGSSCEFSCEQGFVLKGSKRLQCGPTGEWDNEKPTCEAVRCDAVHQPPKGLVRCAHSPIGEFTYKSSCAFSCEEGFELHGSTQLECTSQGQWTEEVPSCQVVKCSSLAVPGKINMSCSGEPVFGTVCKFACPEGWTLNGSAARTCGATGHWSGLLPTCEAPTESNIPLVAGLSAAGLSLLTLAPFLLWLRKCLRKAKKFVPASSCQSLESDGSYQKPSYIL

CS(=O)(=O)OCCCCOS(C)(=O)=O
inactive: [1] | [2] | [3] | [4] | [5] | [6] | [7] | [8] | [9] | [10] | [11] | [12] | [13] | [14] | [15] | [16] | [17] | [18] | [19] | [20]

CC1(C)C2=CCCC(C)(C)[C@]23CC[C@H]1C3
inactive: [2] | [3] | [6] | [7] | [8] | [9] | [13] | [14] | [15] | [16] | [17] | [18] | [19] | [20]
active: [1] 31.2 µM | [4] 32.9 µM | [5] 32.9 µM | [10] 30.2 µM | [11] 7.31 µM | [12] 20 µM

C=C(C)C(=O)OCCOCCOCCOC(=O)C(=C)C
inactive: [1] | [2] | [3] | [4] | [6] | [7] | [8] | [10] | [11] | [12] | [13] | [15] | [16] | [17] | [18] | [19] | [20]
active: [5] 0.0518 µM | [9] 0.041 µM | [14] 3.97 µM

CCCCCC(C=O)=Cc1ccccc1
active: [3] 0.146 µM | [4] 20 µM | [6] 33.1 µM | [7] 30.4 µM | [8] 36.5 µM | [9] 20 µM | [10] 30 µM | [12] 28.8 µM | [13] 34.5 µM | [14] 35.9 µM | [15] 33.3 µM | [16] 31.1 µM | [18] 32.8 µM | [19] 34.3 µM | [20] 32.9 µM
inactive: [1] | [2] | [5] | [11] | [17]

C=C(C)[C@H]1CC=C(C)C(=O)C1
inactive: [1] | [2] | [3] | [4] | [5] | [6] | [7] | [8] | [9] | [10] | [11] | [12] | [13] | [14] | [15] | [16] | [17] | [18] | [19] | [20]

CCN(CC)C(=O)N(CC)CC
inactive: [1] | [2] | [3] | [4] | [5] | [6] | [7] | [8] | [9] | [10] | [11] | [12] | [13] | [14] | [15] | [16] | [17] | [18] | [19] | [20]
